Source: the supplement of paper PMC8726507
A number with no mark means an inactive call.

tested on: Plasmodium falciparum NF54-HGL (transmission to Anopheles stephensi); assay: percentage of barcode signal found in uninfected mosquitoes (transmission-blocking activity); higher = stronger blocking of transmission to mosquito, active = 80 or more; details: 10 µM; gametocyte preincubation time 24 h; readout time post-feed 8 days
Procedure: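 The mixture was fed to Anopheles stephensi in 96-well plates as blood meals tagged with DNA-barcoded Asaia bacteria. Eight days later, mosquitoes were classed infected or uninfected by luminescence (mean + 5 SD of unfed controls). Barcodes were quantified by Luminex MagPlex-TAG in the pooled uninfected and infected Asaia cultures, background-corrected, and the score is % of barcode signal in uninfected mosquitoes = 100*Iu/(Iu+Ii).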

SMILES	percentage of barcode signal found in uninfected mosquitoes
O=C(Nc1nnc(-c2ccc(Cl)s2)o1)c1ccc(Cl)s1	0.515%
O=C(NCc1ccoc1)N1CCN(Cc2ccc3c(c2)OCO3)CC1	25.5%
CC(C)c1ncc(-c2ccncc2)c([C@H]2CC[C@H](CNC(=O)c3cccnc3)CC2)n1	31.4%
O=C1N(Cc2cc3ccccc3s2)CC2CN(Cc3ccccc3)CCN12 (configuration not stated)	58.1%
Cc1ccc2cc(C3NC(=O)c4ccccc4N3)c(Cl)nc2c1 (configuration not stated)	71.8%
COc1ccc(-c2cnc3ccc(NCc4ccc(S(N)(=O)=O)cc4)nn23)cn1	68.2%
COC(=O)c1c(NC(=O)c2c(F)c(F)c(F)c(F)c2F)sc2c1CCCCC2	13.7%
O=C1Nc2ccc(Br)cc2C12NCCc1c2[nH]c2ccccc12 (configuration not stated)	27.2%
Cc1nnc(NC(=O)c2cn(-c3ccccc3)nc2-c2ccccc2C)o1	81% (active)
Cc1cc(C)cc(COc2ccc3c(C)c(CCC(=O)O)c(=O)oc3c2C)c1	1.73%
CCOc1ccc2cc(-c3nn(C(C)(C)C)c(N)c3C(N)=O)cnc2c1	71.5%
Cc1ncc(-c2ccnc(Nc3ccc(S(C)(=O)=O)cc3)n2)n1C(C)C	82.6% (active)
N#Cc1ccc(-c2ccc(OCC(N)=O)cc2)cc1	-1.66%
CNC1C(OC2C(OC3C(O)C(O)C(NC(=N)N)C(O)C3NC(=N)N)OC(C)C2(O)C=O)OC(CO)C(O)C1O (configuration not stated)	47%
CC1CCCCN1C(=O)NCCc1coc(-c2ccc(F)cc2)n1 (configuration not stated)	42%
CCc1c(C)nc(-n2nc(C)cc2NC(=O)c2ccccc2SC)[nH]c1=O	53.6%
c1csc(-c2cnc3sc(NCC4CCOCC4)nn23)c1	38.7%
COc1cc(NC(C)CCCN)c2ncccc2c1 (configuration not stated)	48.2%
O[C@@H](c1cc(C(F)(F)F)nc2c(C(F)(F)F)cccc12)[C@H]1CCCCN1	43.2%
Clc1cccc(C(c2ccc(CN3CCNCC3)cc2)n2ccnc2)c1 (configuration not stated)	89.4% (active)
COc1ccc(Nc2ccccc2NC(=O)c2ccc(O)nc2)cc1	7.07%
CN1CCCC1CCO[C@](C)(c1ccccc1)c1ccc(Cl)cc1 (some centres not stated)	87.8% (active)

same assay, conditions: 20 µM; gametocyte preincubation time 24 h; readout time post-feed 8 days

SMILES	percentage of barcode signal found in uninfected mosquitoes
CNC(=O)C1Cc2c([nH]c3cc(Cl)ccc23)C2(CCN(CCc3ccccc3)CC2)N1 (configuration not stated)	87.5% (active)
Cc1cc(NCC(C)C)c2n[nH]c(-c3ccccc3)c2n1	43%
COc1cccc(-c2nc3c(N4CCCC4)cccc3n2CC2CCCN2)n1 (configuration not stated)	68%
O=C([C@@H](c1ccc(Cl)cc1)c1cccnc1)N1CCN(c2ccc(C(F)(F)F)cc2)CC1	-0.981%
CC(c1cc(Cl)cc(Cl)c1)N(C)c1ncc2c(N)nc(N)nc2n1 (configuration not stated)	0.441%
CCOC(=O)c1c(NC(=O)c2c(F)c(F)c(F)c(F)c2F)sc(C(N)=O)c1C	60.8%
N=C(N)Nc1ccc(-c2ccc(-c3ccc(NC(=N)N)cc3Cl)o2)c(Cl)c1	39.3%
CC(=O)Nc1ccc(-c2noc(CC3CCCN(Cc4cccc(F)c4C)C3)n2)cc1 (configuration not stated)	0.0253%
CCOc1ccccc1NC(C)C(=O)Nc1cc(C(F)(F)F)ccc1N1CCOCC1 (configuration not stated)	40.9%
CO[C@H]1/C=C/O[C@@]2(C)Oc3c(C)c(O)c4c(O)c(/c(=C/NN5CCN(C)CC5)c(O)c4c3C2=O)=N\C(=O)/C(C)=C\C=C/[C@H](C)[C@H](O)[C@@H](C)[C@@H](O)[C@@H](C)[C@H](OC(C)=O)[C@@H]1C	20.2%
CCCCCCCCCCCCCCCCOP(=O)([O-])OCC[N+](C)(C)C	-0.352%
C[C@@H]1[C@H](O)[C@@H](C)/C=C/C=C/C=C/C=C/C=C/C=C/C=C/[C@H](O[C@@H]2O[C@H](C)[C@@H](O)[C@H](N)[C@@H]2O)C[C@@H]2O[C@](O)(C[C@@H](O)C[C@@H](O)[C@H](O)CC[C@@H](O)C[C@@H](O)CC(=O)O[C@H]1C)C[C@H](O)[C@H]2C(=O)O	-1.39%
CCOc1ccc(-c2nc(CNCCc3ccc(F)cc3)cs2)cc1	41.8%
CCCCc1ccc(C(=O)Nc2nccc3ccccc23)nc1	48.5%
CC(=O)N1CCN(c2ccc(Oc3ccc(Cl)cc3O)cc2)CC1	23.4%
